# Sfp PPTase inh = qHTS Assay for Inhibitors of Bacillus subtilis Sfp phosphopantetheinyl transferase (PPTase); Biochemical Sfp PPTase activity, qHTS; Potency, µM, for inactives: largest response in the series, negative = inhibition, hits mostly inhibitors; 310,000 tested, 3.5% active; AID 1490, 2009;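 note: the enzyme is Sfp with the accession as filed and its product quenches rhodamine fluorescence; potency is the fitted concentration of half-maximal effect; 0% = enzyme reaction without inhibitor and -100% = no enzyme wells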
#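 Sfp 15 nM + cpd, 15 min RT; start w/ rhodamine-CoA 5 uM, BHQ-2-YbbR 12.5 uM (final); 50 mM Hepes pH 7.6, 10 mM MgCl2, 0.01% NP-40, 0.01% BSA; read 525/598 nm at 0 and 30 min.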
# Lamin A splicing = qHTS Assay for Modulators of Lamin A Splicing; HeLa LMNA splicing GFP/RFP minigene ratio, 48 h; Potency, µM (doses to about 46.1 µM), without a hit: at the highest dose ratio change, negative = inhibition, actives largely listed as inhibitors; 200,000 tested, 0.01% active; AID 1487, 2009; active = well fitted inhibition curve with a large enough effect in the signal ratio, with a control signal flat, not every such curve was filed as active; inconclusive = small, poorly fitted or top-dose-only effect, or effect the other way, or a change in a side signal; the % refers to the signal ratio; note: potency is the fitted concentration of half-maximal effect; % is set by controls: 0 for no effect and ±100 for the full control effect
#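 Read-out is the ratio of GFP to DsRed2 object intensity, acquired by 488 nm laser-scanning cytometry on HeLa lamin A-EGFP minigene reporter cells. Compound incubation 48 hrs at 37 °C in Opti-MEM with 2% FBS; DMSO 0.5% final.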
# ALDH1A1 inh = qHTS Assay for Inhibitors of Aldehyde Dehydrogenase 1 (ALDH1A1); 220,000 tested, 7.3% active; AID 1030, 2008; Aldehyde dehydrogenase 1A1 (Homo sapiens), P00352; Purified ALDH1A1, NADH fluorescence, propionaldehyde substrate; Potency, µM (highest dose often 75.3 µM), for the others: at the highest dose activity, negative = inhibition, hits mostly inhibitors; active = well fitted inhibition curve with a large enough effect, not every such curve was filed as active; inconclusive = small, poorly fitted or top-dose-only effect, or another doubt; inactive = no such curve, though single readings can be large or run the other way;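 note: potency is the fitted concentration of half-maximal effect; plate controls were no enzyme wells and a reference inhibitor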
# miR-21 reporter = qHTS Assay for Modulators of miRNAs and/orActivators of miR-21. HeLa miR-21 FLuc reporter, luciferase, 48 h. Potency, µM (top dose mostly 38.3 µM), for the others: at the top dose activity change, positive = activation, actives largely listed as activators. 340,000 tested, under 10 active. AID 2288, 2010;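 note: % of control where 0% means no effect; miR-21 action dims this reporter so a rising signal means less miR-21 action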
#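 HeLa cells endogenously expressing miR-21, stably carrying CMV-driven firefly luciferase with a downstream miR-21 binding site, 2000 cells/well. Titrations up to approximately 40 uM, 48 hours; luciferase luminescence read.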
# G9a block = qHTS Assay for Inhibitors of Histone Lysine Methyltransferase G9a | Histone-lysine N-methyltransferase EHMT2 (Homo sapiens), Q96KQ7 | G9a H3K9 monomethylation, AlphaScreen, 2 h | Potency, µM (top dose mostly 102 µM), inactives show at the highest dose activity, negative = inhibition, usual class: inhibitors | 350,000 tested, 8.8% active; note: potency is the fitted concentration of half-maximal effect; % is set by controls: 0 for no effect and ±100 for the full control effect; nearly all actives have a fitted effect of over 75% in size
# Target sequence (Q96KQ7 913-1193 limits assumed): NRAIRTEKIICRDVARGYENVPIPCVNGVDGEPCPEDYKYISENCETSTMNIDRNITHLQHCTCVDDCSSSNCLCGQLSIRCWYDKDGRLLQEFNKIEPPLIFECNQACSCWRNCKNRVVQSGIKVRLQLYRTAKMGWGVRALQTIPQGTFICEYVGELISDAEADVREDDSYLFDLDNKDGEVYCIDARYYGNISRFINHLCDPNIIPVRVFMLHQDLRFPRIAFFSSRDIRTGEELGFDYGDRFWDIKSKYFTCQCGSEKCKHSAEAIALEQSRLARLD
#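 Methyltransferase reactions run at room temperature for 2 h (20 nM enzyme, 500 nM biotin-H3K9 peptide, 20 uM SAM) after a 15 min compound preincubation; product detected by AlphaScreen beads and anti-H3K9me1 antibody.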
# JMJD2E inh = qHTS Assay for Inhibitors of Human Jumonji Domain Containing 2E (JMJD2E); 230,000 tested, 1.6% active; Lysine-specific demethylase 4E (Homo sapiens), B2RXH2; Potency, µM (doses to about 57.1 µM), inactives show top-dose activity change, negative = inhibition, hits mostly inhibitors; JMJD2E catalytic domain, FDH-coupled NADH fluorescence (FDH is formaldehyde dehydrogenase);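 note: potency is the fitted concentration of half-maximal effect; 0% = wells with enzyme and -100% = buffer wells without enzyme; nearly all actives have a fitted effect of over 50% in size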
# Target sequence (B2RXH2 1-337 limits assumed): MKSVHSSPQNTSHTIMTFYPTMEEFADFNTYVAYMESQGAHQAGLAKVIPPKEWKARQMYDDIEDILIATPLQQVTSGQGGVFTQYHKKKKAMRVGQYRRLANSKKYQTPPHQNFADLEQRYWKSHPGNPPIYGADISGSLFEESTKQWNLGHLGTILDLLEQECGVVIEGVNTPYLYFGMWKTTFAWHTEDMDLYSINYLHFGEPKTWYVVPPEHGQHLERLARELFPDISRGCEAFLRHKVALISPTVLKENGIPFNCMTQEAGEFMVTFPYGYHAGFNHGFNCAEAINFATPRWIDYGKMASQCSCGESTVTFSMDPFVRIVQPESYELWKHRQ
# Active calls of the source: *; ? = inconclusive; nt = no result given; [ ] = remark or other dose. Hits are enriched below; roughly 13% of the tested compounds scored in any of these assays. Unless noted, calls come from the whole dose curve; as a rule, active = well fitted curve in the direction sought with a large enough effect; inconclusive = small, poorly fitted or top-dose-only effect, or another doubt; inactive = no such curve, though single readings can be large; an effect the other way counts as inactive or inconclusive.
SMILES,Sfp PPTase inh,Lamin A splicing,ALDH1A1 inh,miR-21 reporter,G9a block,JMJD2E inh
CCC12CCCN3CCC4(c5ccc(OC)c(O)c5N(C(C)=O)C4CC1)C32 (stereo unspecified),11.6%,nt,1.2%,nt,nt,6.9%
CCOP(=O)(CN(CC)CCNP(=O)(OCC)OCC)OCC,19.7%,-5.0%,6.9%,-4.9%,50.1µM*,-5.8%
CCCCn1c(-c2nn(C)cc2Cl)n[nH]c1=S,-13.0%,14.5%,-0.8%,-2.0%,12.6µM*,-3.2%
COc1cccc(Oc2c(C)oc3cc(OC(=O)N(C)C)ccc3c2=O)c1,8.1%,?,22.4µM*,-7.8%,7.5%[59 µM],?
COC(=O)[C@H]1[C@H](c2ccccc2)C(=O)[C@@]2(O)c3ccccc3O[C@@]12c1ccccc1,10.6%,nt,0.7%[13.5 µM],nt,nt,nt
CC(=O)N1CCN(c2ccc([N+](=O)[O-])cc2C=C2C(=O)NC(=O)NC2=O)CC1,-11.7%,?,4.2%,0.0%,39.8µM*,-11.2%
COc1ccc(C2=NCC(=O)N(CC(=O)NCc3ccco3)c3sc4c(c32)CCCC4)cc1OC,50.1µM*,-9.8%,-12.5%,13.2%,15.8µM*,-4.4%
CC(=O)OC1CCC23C(=O)OC45CCC(C6=CC(=O)OC6)C4(C)CCC2C5CCC3(O)C1 (stereo unspecified),5.1%,nt,0.5%,nt,-31.4%[2.33 µM],-3.3%
Cc1cc(C=O)c(C)n1C(C)C,19.8%,nt,14.1µM*,-0.4%,?,-3.6%
CN1C(=O)C(=Cc2cn(CC(=O)N3CCCCC3)c3ccccc23)C(=O)N(C)C1=O,2.4%,nt,nt,1.4%,?,nt
Cc1ccc(N)c(C(=O)c2ccc(Br)cc2)c1,0.5%,nt,15.1%,-23.3%,15.8µM*,2.1%
COc1ccc(/C=N\N=C(N)N)cc1,13.4%,nt,9.4%,19.9%,-6.5%,7.1%
CCc1cccc(NC(=O)Cn2c(=O)oc3cc(S(=O)(=O)N4CCOCC4)ccc32)c1,-2.4%,?,?,12.1%,-15.9%,-9.8%
CCCCCOC(=O)c1ccccc1C(=O)OCCCCC,nt,nt,-3.7%,nt,nt,nt
NC(N)=N/N=C/c1ccc(N(c2ccccc2)c2ccccc2)cc1,39.8µM*,nt,nt,?,-5.8%[2.33 µM],nt
Cc1ccc(S(=O)(=O)N(CC(=O)NCCSc2ccc(Cl)cc2)c2ccccc2C)cc1,nt,nt,nt,?,14.2%[59 µM],nt
COc1ccc2c(c[n+](C)c3c4cc5c(cc4ccc23)OCO5)c1OC,50.1µM*,?,?,nt,16.8µM*,-20.9%
Cc1cc(/C=C2\C(=O)NC(=O)N(c3ccc(Cl)cc3)C2=O)c(C)n1-c1sc2c(c1C#N)CCCC2,31.6µM*,-6.9%,0.251µM*,-0.2%,?,-5.0%
COc1ccc(OCC(=O)N2CCN(CC3CC4C=CC3C4)CC2)cc1 (stereo unspecified),-22.6%,4.2%,-10.7%,-0.9%,17.8µM*,?
CCN1CCN(c2ccc([N+](=O)[O-])cc2C=C2C(=O)NC(=O)NC2=O)CC1,44.7µM*,-6.7%,-1.1%,-3.9%,?,-12.2%
COc1cc2cc(c1Cl)N(C)C(=O)C[C@H](OC(=O)C(C)C)[C@]1(C)O[C@@H]1[C@@H](C)[C@H]1C[C@](O)(NC(=O)O1)[C@@H](OC)/C=C\C=C(\C)C2,nt,nt,0.1%[13.5 µM],nt,nt,nt
COc1ccc(Cc2c(O)[nH]c(=S)[nH]c2=O)cc1,56.2µM*,nt,nt,-9.0%,7.94µM*,nt
CCN1C(=O)/C(=C\c2ccc([N+](=O)[O-])s2)C(=O)NC1=S,10µM*,nt,27.0%,3.7%,2.82µM*,2.51µM*
Cc1sc(-n2c(C)cc(C=C3C(=O)NC(=O)NC3=O)c2C)c(C#N)c1C,50.1µM*,-12.6%,0.631µM*,-2.8%,-23.6%[59 µM],-0.9%
BrCCBr,nt,nt,4.7%,nt,nt,nt
SMILES,Sfp PPTase inh,Lamin A splicing,ALDH1A1 inh,miR-21 reporter,G9a block,JMJD2E inh
O=C1NC(=S)N(C2CC2)C(=O)/C1=C/c1ccc2c(c1)CCN2CCCCl,20µM*,?,0.891µM*,1.9%,11.2µM*,?
CCCNC(=O)c1cnn2c(C)c(Cc3c(C)cc(C)cc3C)c(C)nc12,nt,?,nt,20.1%,-3.3%[59 µM],nt
CCOC(=O)c1c(-n2c(C)cc(/C=C3\C(=O)NC(=O)N(C)C3=O)c2C)sc2c1CCCC2,?,?,0.2%,-3.2%,?,1.6%
CC1CCc2c(sc3nc(CSc4n[nH]c(N)n4)[nH]c(=O)c23)C1 (stereo unspecified),3.7%,?,?,-66.9%,11.2%[59 µM],-3.0%
CN(C)c1ccc(/C=C2\CCCN=C2c2cccnc2)cc1,-14.4%,nt,?,nt,nt,?
CCC(C)N1C(=O)/C(=C\c2ccc(N3CCCCCC3)cc2)C(=O)NC1=S (stereo unspecified),?,-6.5%,0.126µM*,1.0%,3.55µM*,?
CCCSC(=O)Cl,nt,nt,-21.0%,nt,nt,nt
Cc1ccc2c(c1)N(CCC(=O)N1CCC3(CC1)OCCO3)C(=O)C(C)O2 (stereo unspecified),-0.9%,8.3%,?,1.7%,-48.0%[0.0925 µM],-3.5%
CCCCC/C=C\C/C=C\C/C=C\C/C=C\CCCC(=O)NC(C)C(=O)O (stereo unspecified),2.4%,nt,-4.2%,nt,nt,-4.2%
CCN1CCN(c2cc(N3CCCC3)c([N+](=O)[O-])cc2F)CC1,-5.5%,?,?,2.3%,?,3.3%
COc1ccc2c(c1OC)CN1CCc3cc4c(cc3[C@H]1C2)OCO4,5.0%,?,5.7%[20.9 µM],nt,2.4%[2.33 µM],-9.3%[25.5 µM]
CC(C)(C)c1cc(C#N)cc(Br)c1OP(=O)(Oc1c(Br)cc(C#N)cc1C(C)(C)C)c1ccccc1,nt,nt,13.7%[13.5 µM],nt,nt,nt
